# Experimental data as given in ChEMBL document CHEMBL1961873, “Compounds: GSK PKIS; Assays: Nanosyn kinase panel” (2012).
# Tests used:
# [1] = molecular target: T1, Inhibitor of nuclear factor kappa-B kinase subunit epsilon (Homo sapiens) (UniProt Q14164); conditions: at 1 µM;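 further: reported values are averaged percent inhibition figures against human IKKε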
# T1 sequence (whole entry): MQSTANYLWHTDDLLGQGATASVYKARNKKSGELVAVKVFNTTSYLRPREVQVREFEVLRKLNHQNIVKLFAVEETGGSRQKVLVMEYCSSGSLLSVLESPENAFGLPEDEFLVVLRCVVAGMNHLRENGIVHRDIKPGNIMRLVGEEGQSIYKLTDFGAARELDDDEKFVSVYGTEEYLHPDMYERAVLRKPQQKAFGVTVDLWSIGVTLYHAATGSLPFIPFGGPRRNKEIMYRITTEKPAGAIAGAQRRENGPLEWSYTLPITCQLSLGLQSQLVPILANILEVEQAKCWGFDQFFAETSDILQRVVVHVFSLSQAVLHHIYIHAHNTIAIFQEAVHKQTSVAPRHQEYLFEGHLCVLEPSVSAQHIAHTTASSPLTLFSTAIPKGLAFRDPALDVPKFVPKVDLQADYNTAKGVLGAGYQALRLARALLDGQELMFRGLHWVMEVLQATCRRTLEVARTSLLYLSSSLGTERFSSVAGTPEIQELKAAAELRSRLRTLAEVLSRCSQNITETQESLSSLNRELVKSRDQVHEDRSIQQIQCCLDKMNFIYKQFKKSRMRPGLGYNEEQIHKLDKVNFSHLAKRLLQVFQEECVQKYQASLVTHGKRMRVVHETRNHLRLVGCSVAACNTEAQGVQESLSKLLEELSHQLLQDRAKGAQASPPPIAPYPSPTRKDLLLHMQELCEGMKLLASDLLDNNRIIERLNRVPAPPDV
# [2] = molecular target: T2, Serine/threonine-protein kinase Nek1 (Homo sapiens) (UniProt Q96PY6); conditions: at 0.1 µM
# T2 sequence (whole entry): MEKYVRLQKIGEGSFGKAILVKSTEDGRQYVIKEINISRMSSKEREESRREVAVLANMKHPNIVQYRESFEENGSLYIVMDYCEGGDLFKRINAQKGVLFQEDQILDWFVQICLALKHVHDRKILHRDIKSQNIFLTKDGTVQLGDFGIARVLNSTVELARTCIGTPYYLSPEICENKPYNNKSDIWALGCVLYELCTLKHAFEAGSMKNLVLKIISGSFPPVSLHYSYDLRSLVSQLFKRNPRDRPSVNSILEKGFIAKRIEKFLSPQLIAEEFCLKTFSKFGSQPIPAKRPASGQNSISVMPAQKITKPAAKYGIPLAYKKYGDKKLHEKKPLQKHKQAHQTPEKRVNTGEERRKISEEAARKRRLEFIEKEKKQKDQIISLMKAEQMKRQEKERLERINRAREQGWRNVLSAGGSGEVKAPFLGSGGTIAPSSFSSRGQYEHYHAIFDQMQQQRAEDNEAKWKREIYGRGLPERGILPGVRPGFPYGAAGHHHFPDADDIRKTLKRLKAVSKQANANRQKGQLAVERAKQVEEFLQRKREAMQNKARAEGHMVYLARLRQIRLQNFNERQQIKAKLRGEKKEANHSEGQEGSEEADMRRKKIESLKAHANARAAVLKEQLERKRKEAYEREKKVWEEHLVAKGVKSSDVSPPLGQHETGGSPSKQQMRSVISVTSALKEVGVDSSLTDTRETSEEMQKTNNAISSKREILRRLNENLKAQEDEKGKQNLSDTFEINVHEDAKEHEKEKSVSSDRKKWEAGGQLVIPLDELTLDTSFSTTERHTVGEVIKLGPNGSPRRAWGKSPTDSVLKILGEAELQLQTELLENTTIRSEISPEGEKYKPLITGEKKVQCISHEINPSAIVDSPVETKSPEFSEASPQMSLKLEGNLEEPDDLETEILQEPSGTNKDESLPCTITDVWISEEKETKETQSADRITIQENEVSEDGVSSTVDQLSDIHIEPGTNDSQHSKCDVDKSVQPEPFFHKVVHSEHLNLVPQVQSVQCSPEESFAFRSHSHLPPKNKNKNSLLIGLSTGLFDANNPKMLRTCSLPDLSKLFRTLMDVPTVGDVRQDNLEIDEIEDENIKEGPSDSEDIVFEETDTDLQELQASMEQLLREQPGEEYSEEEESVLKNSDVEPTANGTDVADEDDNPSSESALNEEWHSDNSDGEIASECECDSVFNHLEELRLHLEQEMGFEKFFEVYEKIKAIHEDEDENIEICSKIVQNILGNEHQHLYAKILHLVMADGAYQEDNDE
# [3] = molecular target: T2, Serine/threonine-protein kinase Nek1 (Homo sapiens); conditions: at 1 µM
# [4] = molecular target: T3, Serine/threonine-protein kinase Nek2 (Homo sapiens) (UniProt P51955); conditions: at 0.1 µM
# T3 sequence (whole entry): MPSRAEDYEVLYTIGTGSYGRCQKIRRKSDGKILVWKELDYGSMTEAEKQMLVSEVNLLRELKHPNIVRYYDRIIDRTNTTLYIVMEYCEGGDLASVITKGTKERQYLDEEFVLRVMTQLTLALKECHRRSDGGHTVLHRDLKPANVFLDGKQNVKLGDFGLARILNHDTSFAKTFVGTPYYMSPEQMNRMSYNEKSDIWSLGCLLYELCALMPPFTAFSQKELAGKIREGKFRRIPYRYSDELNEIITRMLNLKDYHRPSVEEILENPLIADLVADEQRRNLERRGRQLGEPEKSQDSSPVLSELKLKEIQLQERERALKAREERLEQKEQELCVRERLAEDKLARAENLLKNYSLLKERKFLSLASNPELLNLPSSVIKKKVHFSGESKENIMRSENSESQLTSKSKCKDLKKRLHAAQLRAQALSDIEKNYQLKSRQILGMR
# [5] = molecular target: T3, Serine/threonine-protein kinase Nek2 (Homo sapiens); conditions: at 1 µM
# [6] = molecular target: Serine/threonine-protein kinase Nek6 (Homo sapiens) (UniProt Q9HC98); conditions: at 0.1 µM
# [7] = molecular target: Serine/threonine-protein kinase Nek6 (Homo sapiens) (UniProt Q9HC98); conditions: at 1 µM
# [8] = molecular target: Serine/threonine-protein kinase Nek7 (Homo sapiens) (UniProt Q8TDX7); conditions: at 0.1 µM
# [9] = molecular target: Serine/threonine-protein kinase Nek7 (Homo sapiens) (UniProt Q8TDX7); conditions: at 1 µM
# [10] = molecular target: T4, Serine/threonine-protein kinase Nek9 (Homo sapiens) (UniProt Q8TD19); conditions: at 0.1 µM
# T4 sequence (whole entry): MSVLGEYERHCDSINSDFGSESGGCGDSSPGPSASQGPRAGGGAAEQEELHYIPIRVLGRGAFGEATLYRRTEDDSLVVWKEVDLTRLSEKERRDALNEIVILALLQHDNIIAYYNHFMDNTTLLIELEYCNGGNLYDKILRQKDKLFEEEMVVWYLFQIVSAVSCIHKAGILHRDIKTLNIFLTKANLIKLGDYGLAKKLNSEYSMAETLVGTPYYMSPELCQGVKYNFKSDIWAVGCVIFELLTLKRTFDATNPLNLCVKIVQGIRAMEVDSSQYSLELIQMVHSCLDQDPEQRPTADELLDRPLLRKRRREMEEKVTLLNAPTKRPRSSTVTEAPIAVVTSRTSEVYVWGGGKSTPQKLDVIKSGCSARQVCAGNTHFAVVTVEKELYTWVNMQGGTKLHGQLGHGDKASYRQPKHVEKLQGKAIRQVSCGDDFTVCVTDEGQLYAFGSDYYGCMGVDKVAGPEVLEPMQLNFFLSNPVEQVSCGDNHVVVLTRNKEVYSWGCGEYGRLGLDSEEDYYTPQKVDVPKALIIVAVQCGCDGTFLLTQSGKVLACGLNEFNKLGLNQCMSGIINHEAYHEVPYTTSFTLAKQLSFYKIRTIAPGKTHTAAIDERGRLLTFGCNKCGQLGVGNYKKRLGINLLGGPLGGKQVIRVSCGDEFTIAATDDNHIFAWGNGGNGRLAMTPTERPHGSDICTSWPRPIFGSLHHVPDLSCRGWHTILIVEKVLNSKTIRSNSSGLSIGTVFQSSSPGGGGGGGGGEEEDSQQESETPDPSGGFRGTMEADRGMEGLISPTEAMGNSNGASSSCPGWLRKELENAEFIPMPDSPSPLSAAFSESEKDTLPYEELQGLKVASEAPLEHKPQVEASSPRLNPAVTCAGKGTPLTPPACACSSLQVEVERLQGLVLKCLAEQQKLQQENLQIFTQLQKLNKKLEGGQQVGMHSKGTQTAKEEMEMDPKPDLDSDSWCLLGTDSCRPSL
# [11] = molecular target: T4, Serine/threonine-protein kinase Nek9 (Homo sapiens); conditions: at 1 µM
# [12] = molecular target: Serine/threonine-protein kinase PLK1 (Homo sapiens) (UniProt P53350); conditions: at 0.1 µM
# [13] = molecular target: Serine/threonine-protein kinase PLK1 (Homo sapiens) (UniProt P53350); conditions: at 1 µM
# [14] = molecular target: T5, Dual specificity protein kinase TTK (Homo sapiens) (UniProt P33981); conditions: at 0.1 µM
# T5 sequence (whole entry): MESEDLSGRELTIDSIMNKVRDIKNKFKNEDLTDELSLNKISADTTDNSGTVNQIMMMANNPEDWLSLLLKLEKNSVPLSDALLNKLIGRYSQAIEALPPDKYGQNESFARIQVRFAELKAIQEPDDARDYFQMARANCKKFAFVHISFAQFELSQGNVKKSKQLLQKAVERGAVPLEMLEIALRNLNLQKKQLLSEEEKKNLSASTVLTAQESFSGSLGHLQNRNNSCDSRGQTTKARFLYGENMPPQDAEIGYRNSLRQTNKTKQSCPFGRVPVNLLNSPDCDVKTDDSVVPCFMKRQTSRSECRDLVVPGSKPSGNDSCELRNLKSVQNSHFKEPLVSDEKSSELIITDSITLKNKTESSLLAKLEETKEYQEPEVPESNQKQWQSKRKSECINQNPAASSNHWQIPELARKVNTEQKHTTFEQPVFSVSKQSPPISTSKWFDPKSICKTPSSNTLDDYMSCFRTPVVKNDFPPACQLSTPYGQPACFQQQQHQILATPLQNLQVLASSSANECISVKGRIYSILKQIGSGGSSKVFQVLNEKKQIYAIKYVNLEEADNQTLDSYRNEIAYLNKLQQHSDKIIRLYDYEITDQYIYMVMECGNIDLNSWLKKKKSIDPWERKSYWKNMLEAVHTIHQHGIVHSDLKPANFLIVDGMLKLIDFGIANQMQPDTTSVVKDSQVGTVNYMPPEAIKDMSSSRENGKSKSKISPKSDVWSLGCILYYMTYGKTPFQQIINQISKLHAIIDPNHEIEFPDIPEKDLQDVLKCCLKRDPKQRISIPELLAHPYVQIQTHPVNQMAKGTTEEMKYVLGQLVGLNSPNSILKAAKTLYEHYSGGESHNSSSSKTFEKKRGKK
# [15] = test system: T6, Receptor-type tyrosine-protein kinase FLT3 (Homo sapiens), P36888 [D835Y]; conditions: at 1 µM
# T6 sequence (whole entry): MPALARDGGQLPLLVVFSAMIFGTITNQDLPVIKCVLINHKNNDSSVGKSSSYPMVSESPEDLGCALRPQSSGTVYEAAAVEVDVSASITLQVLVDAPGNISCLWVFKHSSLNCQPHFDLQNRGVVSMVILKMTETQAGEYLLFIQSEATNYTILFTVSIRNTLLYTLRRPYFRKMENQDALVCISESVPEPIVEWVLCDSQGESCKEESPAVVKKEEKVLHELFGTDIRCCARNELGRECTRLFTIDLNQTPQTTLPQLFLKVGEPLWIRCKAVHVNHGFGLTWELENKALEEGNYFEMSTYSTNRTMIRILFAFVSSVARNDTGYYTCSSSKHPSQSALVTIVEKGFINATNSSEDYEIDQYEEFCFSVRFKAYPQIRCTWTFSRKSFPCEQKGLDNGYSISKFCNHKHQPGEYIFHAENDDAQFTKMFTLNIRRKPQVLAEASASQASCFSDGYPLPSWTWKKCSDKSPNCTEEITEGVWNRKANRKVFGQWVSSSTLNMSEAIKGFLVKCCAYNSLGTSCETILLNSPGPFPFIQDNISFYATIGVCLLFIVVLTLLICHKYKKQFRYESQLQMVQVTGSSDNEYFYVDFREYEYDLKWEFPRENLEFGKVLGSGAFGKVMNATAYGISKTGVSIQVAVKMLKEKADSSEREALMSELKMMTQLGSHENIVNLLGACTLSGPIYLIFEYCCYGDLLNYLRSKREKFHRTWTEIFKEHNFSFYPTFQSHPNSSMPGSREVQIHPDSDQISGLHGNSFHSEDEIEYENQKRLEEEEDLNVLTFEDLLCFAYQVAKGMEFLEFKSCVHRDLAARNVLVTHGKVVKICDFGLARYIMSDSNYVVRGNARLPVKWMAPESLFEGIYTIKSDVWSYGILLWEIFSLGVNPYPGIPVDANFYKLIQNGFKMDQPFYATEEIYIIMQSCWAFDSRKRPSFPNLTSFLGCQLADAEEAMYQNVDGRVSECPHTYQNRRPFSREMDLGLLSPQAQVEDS
# [16] = molecular target: Vascular endothelial growth factor receptor 3 (Homo sapiens) (UniProt P35916); conditions: at 0.1 µM
# [17] = molecular target: Vascular endothelial growth factor receptor 3 (Homo sapiens) (UniProt P35916); conditions: at 1 µM
# [18] = molecular target: Macrophage colony-stimulating factor 1 receptor (Homo sapiens) (UniProt P07333); conditions: at 0.1 µM
# [19] = molecular target: Macrophage colony-stimulating factor 1 receptor (Homo sapiens) (UniProt P07333); conditions: at 1 µM
# [20] = molecular target: Tyrosine-protein kinase Fyn (Homo sapiens) (UniProt P06241); conditions: at 0.1 µM
# Tyrosine-protein kinase Fyn (Homo sapiens), sequence (P06241 2-537 limits assumed): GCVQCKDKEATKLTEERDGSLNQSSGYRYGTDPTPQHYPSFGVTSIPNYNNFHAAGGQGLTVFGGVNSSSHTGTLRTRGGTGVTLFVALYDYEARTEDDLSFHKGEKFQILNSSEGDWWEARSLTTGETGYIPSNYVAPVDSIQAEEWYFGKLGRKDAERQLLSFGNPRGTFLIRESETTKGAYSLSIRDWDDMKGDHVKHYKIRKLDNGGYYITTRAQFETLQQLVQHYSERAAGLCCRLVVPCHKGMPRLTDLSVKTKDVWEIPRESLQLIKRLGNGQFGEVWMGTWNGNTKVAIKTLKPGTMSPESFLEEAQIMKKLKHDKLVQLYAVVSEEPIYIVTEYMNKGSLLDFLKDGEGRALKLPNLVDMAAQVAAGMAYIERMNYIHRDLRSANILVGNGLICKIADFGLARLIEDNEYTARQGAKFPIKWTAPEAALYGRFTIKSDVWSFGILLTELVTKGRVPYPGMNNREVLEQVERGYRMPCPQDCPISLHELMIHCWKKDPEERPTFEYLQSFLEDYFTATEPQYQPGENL
# Macrophage colony-stimulating factor 1 receptor (Homo sapiens), sequence (P07333 whole entry): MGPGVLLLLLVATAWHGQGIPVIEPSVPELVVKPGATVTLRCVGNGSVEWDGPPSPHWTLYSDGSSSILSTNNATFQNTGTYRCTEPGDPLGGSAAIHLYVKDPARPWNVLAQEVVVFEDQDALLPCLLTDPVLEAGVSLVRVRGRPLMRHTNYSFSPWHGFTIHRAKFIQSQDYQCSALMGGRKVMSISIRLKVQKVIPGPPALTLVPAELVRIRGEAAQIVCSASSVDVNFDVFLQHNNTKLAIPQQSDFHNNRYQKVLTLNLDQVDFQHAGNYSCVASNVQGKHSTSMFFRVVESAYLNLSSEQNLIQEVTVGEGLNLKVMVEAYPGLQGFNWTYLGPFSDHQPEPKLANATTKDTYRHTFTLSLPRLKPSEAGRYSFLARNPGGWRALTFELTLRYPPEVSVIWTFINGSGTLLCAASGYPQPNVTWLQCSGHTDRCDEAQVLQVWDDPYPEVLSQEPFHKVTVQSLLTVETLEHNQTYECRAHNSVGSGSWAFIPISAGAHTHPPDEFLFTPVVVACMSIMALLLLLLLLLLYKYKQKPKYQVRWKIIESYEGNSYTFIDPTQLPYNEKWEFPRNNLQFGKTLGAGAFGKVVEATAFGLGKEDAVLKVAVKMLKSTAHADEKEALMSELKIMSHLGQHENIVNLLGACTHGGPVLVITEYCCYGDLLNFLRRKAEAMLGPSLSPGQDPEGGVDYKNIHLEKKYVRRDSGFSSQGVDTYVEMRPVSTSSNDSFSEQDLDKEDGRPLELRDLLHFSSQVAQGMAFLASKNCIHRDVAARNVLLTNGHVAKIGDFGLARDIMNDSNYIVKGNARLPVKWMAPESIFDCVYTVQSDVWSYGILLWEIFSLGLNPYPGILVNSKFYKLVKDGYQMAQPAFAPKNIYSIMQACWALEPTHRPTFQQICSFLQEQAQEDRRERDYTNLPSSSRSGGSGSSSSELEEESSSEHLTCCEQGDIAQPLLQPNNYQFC
# Serine/threonine-protein kinase Nek7 (Homo sapiens), sequence (Q8TDX7 whole entry, looked up): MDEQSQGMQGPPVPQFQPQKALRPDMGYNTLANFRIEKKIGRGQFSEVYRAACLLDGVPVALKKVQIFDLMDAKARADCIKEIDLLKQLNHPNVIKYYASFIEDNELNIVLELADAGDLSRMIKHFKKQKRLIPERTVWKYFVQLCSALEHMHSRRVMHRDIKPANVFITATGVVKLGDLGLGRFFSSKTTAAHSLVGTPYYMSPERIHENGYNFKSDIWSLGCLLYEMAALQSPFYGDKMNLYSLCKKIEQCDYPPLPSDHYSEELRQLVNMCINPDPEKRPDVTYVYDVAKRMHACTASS
# Vascular endothelial growth factor receptor 3 (Homo sapiens), sequence (P35916 whole entry): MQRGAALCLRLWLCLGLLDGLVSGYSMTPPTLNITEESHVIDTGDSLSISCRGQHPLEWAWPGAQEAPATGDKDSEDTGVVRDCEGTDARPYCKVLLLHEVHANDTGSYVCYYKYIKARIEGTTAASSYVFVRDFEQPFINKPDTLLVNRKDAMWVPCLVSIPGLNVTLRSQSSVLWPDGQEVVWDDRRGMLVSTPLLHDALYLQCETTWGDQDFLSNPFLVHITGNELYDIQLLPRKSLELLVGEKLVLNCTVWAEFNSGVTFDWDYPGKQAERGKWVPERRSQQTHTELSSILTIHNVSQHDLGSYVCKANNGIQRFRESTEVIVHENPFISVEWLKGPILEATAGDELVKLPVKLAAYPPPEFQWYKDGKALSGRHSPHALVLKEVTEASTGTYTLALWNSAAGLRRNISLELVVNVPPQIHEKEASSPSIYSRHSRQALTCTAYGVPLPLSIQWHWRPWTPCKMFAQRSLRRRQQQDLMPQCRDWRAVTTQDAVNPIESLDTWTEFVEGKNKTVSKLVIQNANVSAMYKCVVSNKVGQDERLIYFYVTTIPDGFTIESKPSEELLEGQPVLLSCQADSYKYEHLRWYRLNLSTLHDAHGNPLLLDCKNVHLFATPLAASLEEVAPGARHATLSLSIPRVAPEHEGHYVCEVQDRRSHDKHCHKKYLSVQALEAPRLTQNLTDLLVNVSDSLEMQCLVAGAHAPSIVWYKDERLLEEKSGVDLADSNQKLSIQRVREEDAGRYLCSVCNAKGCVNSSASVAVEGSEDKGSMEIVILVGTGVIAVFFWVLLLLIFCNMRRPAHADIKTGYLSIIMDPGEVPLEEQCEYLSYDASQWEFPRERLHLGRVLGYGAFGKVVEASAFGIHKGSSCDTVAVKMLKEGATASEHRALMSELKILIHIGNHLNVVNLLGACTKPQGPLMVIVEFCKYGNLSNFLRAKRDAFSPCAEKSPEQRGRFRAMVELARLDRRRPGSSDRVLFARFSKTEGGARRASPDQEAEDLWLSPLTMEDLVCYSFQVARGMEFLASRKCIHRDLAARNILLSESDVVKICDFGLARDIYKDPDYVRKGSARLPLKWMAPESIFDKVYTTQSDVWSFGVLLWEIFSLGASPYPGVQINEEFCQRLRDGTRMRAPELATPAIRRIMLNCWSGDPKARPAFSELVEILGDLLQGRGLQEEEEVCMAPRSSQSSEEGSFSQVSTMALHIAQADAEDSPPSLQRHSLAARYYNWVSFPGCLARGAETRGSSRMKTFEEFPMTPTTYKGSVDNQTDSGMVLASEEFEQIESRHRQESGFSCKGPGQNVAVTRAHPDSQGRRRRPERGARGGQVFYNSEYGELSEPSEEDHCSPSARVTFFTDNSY
# Serine/threonine-protein kinase Nek6 (Homo sapiens), sequence (Q9HC98 whole entry): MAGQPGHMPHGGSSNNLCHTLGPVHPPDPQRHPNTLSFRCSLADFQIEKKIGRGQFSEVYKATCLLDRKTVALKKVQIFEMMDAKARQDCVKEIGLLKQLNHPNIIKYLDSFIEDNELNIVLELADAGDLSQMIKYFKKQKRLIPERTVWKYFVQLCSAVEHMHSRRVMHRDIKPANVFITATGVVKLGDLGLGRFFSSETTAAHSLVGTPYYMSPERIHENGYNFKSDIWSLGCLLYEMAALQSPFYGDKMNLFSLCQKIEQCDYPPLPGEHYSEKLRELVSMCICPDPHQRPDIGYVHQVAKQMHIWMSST
# Serine/threonine-protein kinase PLK1 (Homo sapiens), sequence (P53350 whole entry): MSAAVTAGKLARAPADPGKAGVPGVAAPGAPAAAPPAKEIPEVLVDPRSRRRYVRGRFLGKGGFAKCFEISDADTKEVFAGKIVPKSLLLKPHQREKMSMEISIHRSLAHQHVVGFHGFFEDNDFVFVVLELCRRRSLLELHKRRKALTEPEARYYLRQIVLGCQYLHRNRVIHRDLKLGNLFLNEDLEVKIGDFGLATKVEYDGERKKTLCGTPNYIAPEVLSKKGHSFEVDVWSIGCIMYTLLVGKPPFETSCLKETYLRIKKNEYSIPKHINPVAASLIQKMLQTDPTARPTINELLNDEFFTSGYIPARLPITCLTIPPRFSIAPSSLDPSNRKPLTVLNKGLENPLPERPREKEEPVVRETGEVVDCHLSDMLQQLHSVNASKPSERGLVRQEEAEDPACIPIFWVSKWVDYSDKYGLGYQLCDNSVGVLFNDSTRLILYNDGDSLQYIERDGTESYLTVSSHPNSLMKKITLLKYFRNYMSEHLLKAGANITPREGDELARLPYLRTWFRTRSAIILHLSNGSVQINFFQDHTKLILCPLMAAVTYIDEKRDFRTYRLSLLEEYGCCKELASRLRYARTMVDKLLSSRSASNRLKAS
smiles,measurement,setting,value
Cc1ccc2c(-c3ccnc(Nc4ccccc4)n3)c(-c3ccc(F)cc3)nn2n1,inhibition,[1],3.29%
same,inhibition,[2],2.02%
same,inhibition,[3],2.14%
same,inhibition,[4],4.21%
same,inhibition,[5],3%
same,inhibition,[6],4.02%
same,inhibition,[7],-0.68%
same,inhibition,[8],2.06%
same,inhibition,[9],2.94%
same,inhibition,[10],-1.05%
same,inhibition,[11],5.94%
same,inhibition,[12],1.63%
same,inhibition,[13],1.62%
same,inhibition,[14],4.36%
same,inhibition,[15],-2.14%
same,inhibition,[16],5.68%
same,inhibition,[17],28.3%
same,inhibition,[18],10.5%
same,inhibition,[19],45.1%
same,inhibition,[20],18.7%
